# Reference: the supplement of paper PMC8728848
# Only a selection was taken, and the strongest signals are over-represented in it overall.
# How the values were obtained:
# Experiment in all cases: glycan array binding signal (z-score within array); higher = stronger binding
# Conditions in all cases: glycan notation: IUPAC condensed, linker removed
# [1] = target: Fuc(a1-2)Gal(b1-3)GlcNAc(b1-2)Man(a1-3)[Fuc(a1-2)Gal(b1-3)GlcNAc(b1-2)Man(a1-6)]Man(b1-4)GlcNAc(b1-4)GlcNAc
# Summary of the method: (§1)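 The binding signal is a Z-score computed within each array and averaged over linkers. Arrays of the same protein sequence at different concentrations or buffers were also averaged together. Data originate from 3228 arrays in the Consortium for Functional Glycomics database, kept only where the protein sequence was available.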
# [2] = target: Fuc(a1-2)Gal(b1-4)GlcNAc(b1-2)Man(a1-3)[Fuc(a1-2)Gal(b1-4)GlcNAc(b1-2)Man(a1-6)]Man(b1-4)GlcNAc(b1-4)GlcNAc
# Summary of the method: as §1
# [3] = target: Fuc(a1-2)Gal(b1-4)GlcNAc(b1-2)Man(a1-3)[Fuc(a1-2)Gal(b1-4)GlcNAc(b1-2)Man(a1-6)]Man(b1-4)GlcNAc(b1-4)[Fuc(a1-6)]GlcNAc
# Summary of the method: as §1
# [4] = target: Fuc(a1-2)Gal(b1-4)GlcNAc(b1-2)[Fuc(a1-2)Gal(b1-4)GlcNAc(b1-4)]Man(a1-3)[Fuc(a1-2)Gal(b1-4)GlcNAc(b1-2)Man(a1-6)]Man(b1-4)GlcNAc(b1-4)GlcNAc
# Summary of the method: as §1
# [5] = target: Fuc(a1-2)Gal(b1-4)[Fuc(a1-3)]GlcNAc
# Summary of the method: as §1
# [6] = target: Fuc(a1-2)Gal6S(b1-4)Glc6S
# Summary of the method: as §1
# [7] = target: Fuc(a1-2)[Gal(a1-3)]Gal(b1-4)GlcNAc(b1-3)[Fuc(a1-2)[Gal(a1-3)]Gal(b1-4)GlcNAc(b1-6)]GalNAc
# Summary of the method: as §1
# [8] = target: Fuc(a1-2)[GalNAc(a1-3)]Gal(b1-4)GlcNAc(b1-3)GalNAc
# Summary of the method: as §1
# [9] = target: Fuc(a1-2)[GalNAc(a1-4)]Gal(b1-4)GlcNAc
# Summary of the method: as §1
# [10] = target: Fuc(a1-3)[Gal(b1-4)]GlcNAc(b1-2)Man(a1-3)[Fuc(a1-3)[Gal(b1-4)]GlcNAc(b1-2)Man(a1-6)]Man(b1-4)GlcNAc(b1-4)GlcNAc
# Summary of the method: as §1
# [11] = target: Gal(a1-3)Gal(b1-3)GlcNAc
# Summary of the method: as §1
# [12] = target: Gal(a1-3)Gal(b1-3)GlcNAc(b1-2)Man(a1-3)[Gal(a1-3)Gal(b1-3)GlcNAc(b1-2)Man(a1-6)]Man(b1-4)GlcNAc(b1-4)GlcNAc
# Summary of the method: as §1
# [13] = target: Gal(a1-3)Gal(b1-3)GlcNAc(b1-6)GalNAc
# Summary of the method: as §1
# [14] = target: Gal(a1-3)Gal(b1-3)[Fuc(a1-4)]GlcNAc(b1-2)Man(a1-3)[Gal(a1-3)Gal(b1-3)[Fuc(a1-4)]GlcNAc(b1-2)Man(a1-6)]Man(b1-4)GlcNAc(b1-4)GlcNAc
# Summary of the method: as §1
# [15] = target: Gal(a1-3)Gal(b1-4)GlcNAc
# Summary of the method: as §1
# [16] = target: Gal(a1-3)Gal(b1-4)GlcNAc(b1-3)GalNAc
# Summary of the method: as §1
# [17] = target: Gal(a1-4)Gal(b1-3)GlcNAc(b1-2)Man(a1-3)[Gal(a1-4)Gal(b1-3)GlcNAc(b1-2)Man(a1-6)]Man(b1-4)GlcNAc(b1-4)GlcNAc
# Summary of the method: as §1
# [18] = target: Gal(b1-3)GalNAc(a1-3)[Fuc(a1-2)]Gal(b1-4)GlcNAc
# Summary of the method: as §1
# [19] = target: Gal(b1-3)GalNAc(b1-4)[Neu5Ac(a2-3)]Gal(b1-4)Glc
# Summary of the method: as §1
# [20] = target: Gal(b1-3)GlcNAc(b1-3)Gal(b1-4)GlcNAc(b1-3)Gal(b1-4)GlcNAc(b1-2)[Gal(b1-3)GlcNAc(b1-3)Gal(b1-4)GlcNAc(b1-3)Gal(b1-4)GlcNAc(b1-6)]Man(a1-6)[Gal(b1-3)GlcNAc(b1-3)Gal(b1-4)GlcNAc(b1-3)Gal(b1-4)GlcNAc(b1-2)Man(a1-3)]Man(b1-4)GlcNAc(b1-4)[Fuc(a1-6)]GlcNAc
# Summary of the method: as §1
# [21] = target: Gal(b1-3)[Fuc(a1-4)]GlcNAc(b1-6)GalNAc
# Summary of the method: as §1
# [22] = target: Gal(b1-3)[Neu5Ac(b2-6)]GalNAc
# Summary of the method: as §1
# [23] = target: Gal(b1-4)GlcNAc(b1-2)Man(a1-3)[Gal(b1-4)GlcNAc(b1-2)Man(a1-6)][Gal(b1-4)GlcNAc(b1-4)]Man(b1-4)GlcNAc(b1-4)[Fuc(a1-6)]GlcNAc
# Summary of the method: as §1
# [24] = target: Gal(b1-4)GlcNAc(b1-3)Gal(b1-4)Glc
# Summary of the method: as §1
# [25] = target: Gal(b1-4)GlcNAc(b1-3)Gal(b1-4)GlcNAc(b1-3)Gal(b1-4)GlcNAc(b1-2)Man(a1-3)[Gal(b1-4)GlcNAc(b1-3)Gal(b1-4)GlcNAc(b1-3)Gal(b1-4)GlcNAc(b1-2)Man(a1-6)]Man(b1-4)GlcNAc(b1-4)GlcNAc
# Summary of the method: as §1
# [26] = target: Gal(b1-4)GlcNAc(b1-3)Gal(b1-4)GlcNAc(b1-3)Gal(b1-4)GlcNAc(b1-3)Gal(b1-4)GlcNAc(b1-2)Man(a1-3)[Gal(b1-4)GlcNAc(b1-3)Gal(b1-4)GlcNAc(b1-3)Gal(b1-4)GlcNAc(b1-3)Gal(b1-4)GlcNAc(b1-2)Man(a1-6)]Man(b1-4)GlcNAc(b1-4)GlcNAc
# Summary of the method: as §1
# [27] = target: Gal(b1-4)GlcNAc(b1-3)Gal(b1-4)GlcNAc(b1-3)Gal(b1-4)GlcNAc(b1-3)Gal(b1-4)GlcNAc(b1-3)Gal(b1-4)GlcNAc(b1-2)Man(a1-3)[Gal(b1-4)GlcNAc(b1-3)Gal(b1-4)GlcNAc(b1-3)Gal(b1-4)GlcNAc(b1-3)Gal(b1-4)GlcNAc(b1-3)Gal(b1-4)GlcNAc(b1-2)Man(a1-6)]Man(b1-4)GlcNAc(b1-4)GlcNAc
# Summary of the method: as §1
# [28] = target: Gal(b1-4)GlcNAc(b1-3)Gal(b1-4)GlcNAc(b1-6)[Gal(b1-3)]GalNAc
# Summary of the method: as §1
# [29] = target: Gal(b1-4)GlcNAc(b1-6)[Gal(b1-3)]GalNAc
# Summary of the method: as §1
# [30] = target: Gal3S4S(b1-4)GlcNAc
# Summary of the method: as §1
binder,measurement,setting,value
PX9937I-bfa-538-26-538 (Bacteroides fragilis) (protein) DKLDLSPIDYYGSGSYWKTEAQATAYIDGIHKHLRDAAWQHTITFGELRGGRFITGASSDGMGVSNGDIILQNFDETHTGVSKFGDLFGRITNLNLFIARVTDATYLSDEMKNFYLGEVYGLRAFYYFDLYRIYGGVPLRLTADVVEGVIDPNKLYMARSTPKEVMTQIKSDLNKSMEYFGNMNDFDPYKRGKKVYWSKAATECLMGEVYLWTSKVTTGDDVANPADLTIAKTHLESVLNNYNLKMLDDFSQVFNAKNKANDEIIFAIRFLEGEATNSNGTFTYNVGTGSTKNRYQANGEVFGDALDIQNTGNQTYEYNKAVYQNFDDADTRKEATFIASYNKDGKTGELSLYGTHVRKNIGYVNAQGARVYCGDYIFYRLPWVYLTLAEIANMEGDNAAVAKYINLVRKRAYGNAWDETLYAYPETADFTTNELAILHEKDKEFIQEGQRWWDLRRMTLTKGGTPLVFCKEGSLLGDAPILNKSTEAHKLLWPIEKTMLNKDPALEQTPGYK,glycan array binding signal (z-score),[1],5.41
same,glycan array binding signal (z-score),[2],3.93
same,glycan array binding signal (z-score),[3],1.57
same,glycan array binding signal (z-score),[4],1.02
same,glycan array binding signal (z-score),[5],-0.821
same,glycan array binding signal (z-score),[6],2.55
same,glycan array binding signal (z-score),[7],-0.413
same,glycan array binding signal (z-score),[8],-0.541
same,glycan array binding signal (z-score),[9],1.66
same,glycan array binding signal (z-score),[10],3.92
same,glycan array binding signal (z-score),[11],0.142
same,glycan array binding signal (z-score),[12],0.317
same,glycan array binding signal (z-score),[13],0.142
same,glycan array binding signal (z-score),[14],3.11
same,glycan array binding signal (z-score),[15],-0.994
same,glycan array binding signal (z-score),[16],-1.27
same,glycan array binding signal (z-score),[17],4.73
same,glycan array binding signal (z-score),[18],-0.45
same,glycan array binding signal (z-score),[19],-0.928
same,glycan array binding signal (z-score),[20],2.69
same,glycan array binding signal (z-score),[21],2.39
same,glycan array binding signal (z-score),[22],-0.133
same,glycan array binding signal (z-score),[23],1.11
same,glycan array binding signal (z-score),[24],0.127
same,glycan array binding signal (z-score),[25],6.36
same,glycan array binding signal (z-score),[26],1.43
same,glycan array binding signal (z-score),[27],1.74
same,glycan array binding signal (z-score),[28],3.46
same,glycan array binding signal (z-score),[29],-0.735
same,glycan array binding signal (z-score),[30],0.428
